# Results from PubChem BioAssay (EPA / NIEHS).
# Results filed as inconclusive are left out. Active and inactive are the calls of the source. How the source made its calls, unless noted: active means hit-call score of the fitted dose curve at least 0.9, where 1 is the maximum; inactive means score below 0.9.
# Assays:
# DIO1 (gene 1733) = test: CCTE_GLTED_hDIO1: CCTE's human Deiodinase 1 (DIO1) Inhibition Assay, Great Lakes Toxicology and Ecology Division (GLTED) Lab (AID 2283987; active means hit-call score of the fitted dose curve at least 0.9, where 1 is the maximum;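 further: isolated human DIO1 enzyme in a cell-free setup rather than cells; enzyme activity read as free iodide liberated from substrate via Sandell-Kolthoff colorimetry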)
# In short: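 Cell-free hDIO1 assay, triplicate plates. Absorbance of the Sandell-Kolthoff reaction reports enzyme-liberated iodide; iodinated chemicals or nitrite, iron and thiocyanate may interfere.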
# [1] = molecular target: Nucleoli Translocation, AR (gene 367) (UniProt P10275); test: UPITT_HCI_U2OS_AR_TIF2_Nucleoli_Antagonist: University of Pittsburgh U2OS Androgen Receptor-Transcriptional Intermediary Factor 2 (AR-TIF2) Antagonism High Content Imaging Assay for Nucleoli Translocation (AID 2283997; active means hit-call score of the fitted dose curve at least 0.9, where 1 is the maximum)
# In short: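 Measured quantity was AR-RFP fluorescence localized to nucleoli in engineered U2OS cells also bearing TIF2-GFP, acquired on automated high-content imagers. Primary testing used 20 uM compound; actives were confirmed in triplicate wells.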
# [2] = molecular target: Nucleoli Translocation, AR (gene 367) (UniProt P10275); test: UPITT_HCI_U2OS_AR_TIF2_Nucleoli_Agonist: University of Pittsburgh U2OS Androgen Receptor-Transcriptional Intermediary Factor 2 (AR-TIF2) Agonism High Content Imaging Assay for Nucleoli Translocation (AID 2283998; active means hit-call score of the fitted dose curve at least 0.9, where 1 is the maximum)
# In short: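 Red-tagged human androgen receptor co-expressed with GFP-tagged TIF2 serves as the binding reporter. Primary testing used 20 uM final (0.2% DMSO); follow-up dose response covered 0.195 to 50 uM final (0.5% DMSO).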
# [3] = molecular target: Ratio of Nucleoli Translocation and Cytoplasm, AR (gene 367) (UniProt P10275); test: UPITT_HCI_U2OS_AR_TIF2_Nucleoli_Cytoplasm_Ratio_Agonist: University of Pittsburgh U2OS Androgen Receptor-Transcriptional Intermediary Factor 2 (AR-TIF2) Agonism High Content Imaging Assay for Ratio of Nucleoli Translocation and Cytoplasm (AID 2284000; active means hit-call score of the fitted dose curve at least 0.9, where 1 is the maximum;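 further: hits raise the red nucleolar to cytoplasm ratio above vehicle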)
# In short: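 Read-out first: nucleolar-to-cytoplasm ratio of red (AR-RFP) signal, quantified by high-content imaging in U2OS cells co-expressing TIF2-GFP. Activity is scored as signal increase over DMSO. Single-point screening used 20 uM final (0.2% DMSO).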
# [4] = CCTE_Shafer_MEA_acute_spike_number: CCTE's Neural Acute Assay for Total Number of Spikes, Shafer Lab (AID 2284008);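 on AC50: curve fitted for decrease in spike count so AC50 reflects inhibitors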
# In short: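 Cortical neurons from rat, matured to DIV 13 or 15 on microelectrode arrays, are recorded at 37 C before and during 40-min exposure to 0.03-40 uM compound. Wells need >/= 10 active electrodes.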
# [5] = CCTE_Shafer_MEA_acute_firing_rate_mean: CCTE's Neural Acute Assay for Mean Firing Rate, Shafer Lab (AID 2284009);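 further: analyzed for loss of signal so actives lower firing rate relative to DMSO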
# In short: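 Percent change in well-mean firing rate was derived from extracellular spikes detected at 8x rms noise (300-5000 Hz band-pass) before and after a 40-min compound exposure. Cultures were primary rat cortical neurons, tested at 0.03-40 uM.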
# [6] = CCTE_Harrill_HTTr_Viability_MCF7: CCTE's 6-hour Cell Viability Assessment for the High-Throughput Transcriptomics (HTTr) Platform, in MCF-7 cells cultured in DMEM + 10% fetal bovine serum, Harrill Lab (AID 2284010)
# In short: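 Membrane integrity was scored by high-content imaging of propidium iodide dye exclusion after a 6 h exposure across an eight-point dilution series. Data were fitted bidirectionally relative to DMSO as negative control and baseline.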
# [7] = CCTE_Simmons_MITO_basal_resp_rate: CCTE's HepG2 Seahorse XF Respirometric Screening Assay at Basal Respiratory State, Simmons Lab (AID 2284001); conditions: actives raise or lower the signal
# In short: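 HepG2 respirometry; 7-pt titration 125 nM–100 uM final; kinetic OCR at 6 min intervals for 72 min; n=3 biological, technical singles; DMSO baseline, gain or loss fit; fenpyroximate (decrease) and 2,4-DNP (increase) controls.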
# [8] = CCTE_Simmons_MITO_max_resp_rate: CCTE's HepG2 Seahorse XF Respirometric Screening Assay at Maximal Respiratory State [uncoupled], Simmons Lab (AID 2284002); conditions: actives raise or lower the signal
# In short: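 Maximal respiration in HepG2 cells is recorded as OCR by Seahorse XF following FCCP injection. Compounds span 125 nM–100 uM final; activity is called in either direction against DMSO.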
# [9] = CCTE_Simmons_MITO_inhib_resp_rate: CCTE's HepG2 Seahorse XF Respirometric Screening Assay at Inhibited Respiratory State [full ETC block], Simmons Lab (AID 2284006); conditions: actives raise or lower the signal
# In short: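 HepG2 cells on Seahorse XF96; oxygen consumption measured after test compound, then FCCP, then rotenone/antimycin A injections over 72 min. Test chemicals at 7 concentrations, 125 nM–100 uM final. OCR fitted bidirectionally versus DMSO.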
# [10] = CCTE_Simmons_MITO_viability: CellTiter-Glo Viability Assessment for CCTE's HepG2 Seahorse XF Respirometric Screening Assay [post-hoc], Simmons Lab (AID 2284007; active means hit-call score of the fitted dose curve at least 0.9, where 1 is the maximum;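 on AC50: cells exposed to chemical for 90 min before the ATP read; actives lower ATP signal relative to DMSO baseline meaning reduced viability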)
# In short: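 HepG2 cells from the Seahorse XF respirometry run were exposed 90 min to a 7-point series, 125 nM–100 uM final, DMSO vehicle; ATP content then read by luciferase luminescence. Three biological replicates, technical singles; loss of signal fitted versus DMSO.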
# [11] = CCTE_Harrill_HTTr_Viability_PRF_DMEM_6hr: (Pilot) CCTE's 6-hour Cell Viability Assessment for the High-Throughput Transcriptomics (HTTr) Platform, in MCF-7 cells cultured phenol red-free DMEM + 10% charcoal-stripped fetal bovine serum, Harrill Lab (AID 2283976)
# In short: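 MCF-7 cells in phenol red-free DMEM with 10% charcoal-stripped FBS exposed 6 hours to an eight-point dilution series. Propidium iodide exclusion imaged; curves fitted bidirectionally against DMSO.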
# [12] = CCTE_Harrill_HTTr_Viability_PRF_DMEM_12hr: (Pilot) CCTE's 12-hour Cell Viability Assessment for the High-Throughput Transcriptomics (HTTr) Platform, in MCF-7 cells cultured in phenol red-free DMEM + 10% charcoal-stripped fetal bovine serum, Harrill Lab (AID 2283977)
# In short: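 MCF-7 cells in phenol red-free DMEM with 10% charcoal-stripped FBS exposed 12 hours to an eight-point dilution series. Viability assessed by high-content imaging of propidium iodide exclusion; bidirectional fit versus DMSO.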
# [13] = CCTE_Harrill_HTTr_Apoptosis_DMEM_6hr: (Pilot) CCTE's 6-hour Apoptosis Assessment for the High-Throughput Transcriptomics (HTTr) Platform, in MCF-7 cells cultured in DMEM + 10% fetal bovine serum, Harrill Lab (AID 2283981)
# In short: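 Caspase-3/7 activation read by high content imaging with CellEvent Caspase 3/7 Green in MCF-7 cells (DMEM + 10% FBS), 6 h after dosing; eight-point dilution series. Bidirectional fitting relative to DMSO baseline.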
# [14] = CCTE_Harrill_HTTr_Apoptosis_DMEM_12hr: (Pilot) CCTE's 12-hour Apoptosis Assessment for the High-Throughput Transcriptomics (HTTr) Platform, in MCF-7 cells cultured in DMEM + 10% fetal bovine serum, Harrill Lab (AID 2283982)
# In short: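 MCF-7 cells in DMEM + 10% FBS, exposed 12 h to an eight-point dilution series; caspase-3/7 activation imaged with CellEvent Green. Bidirectional fit versus DMSO.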
# [15] = CCTE_Harrill_HTTr_Apoptosis_DMEM_24hr: (Pilot) CCTE's 24-hour Apoptosis Assessment for the High-Throughput Transcriptomics (HTTr) Platform, in MCF-7 cells cultured in DMEM + 10% fetal bovine serum, Harrill Lab (AID 2283983)
# In short: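 MCF-7 cells in DMEM + 10% FBS, eight-point dilution series, 24 h exposure. Caspase-3/7 activation imaged by high-content imaging with CellEvent Caspase 3/7 Green. Bidirectional curve fitting against DMSO baseline.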
# [16] = CCTE_Harrill_HTTr_Apoptosis_PRF_DMEM_6hr: (Pilot) CCTE's 6-hour Apoptosis Assessment for the High-Throughput Transcriptomics (HTTr) Platform, in MCF-7 cells cultured phenol red-free DMEM + 10% charcoal-stripped fetal bovine serum, Harrill Lab (AID 2283984)
# In short: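 MCF-7 cells in phenol red-free DMEM + 10% charcoal-stripped FBS, eight-point dilution series, 6 h exposure. Caspase-3/7 activation imaged by high-content imaging with CellEvent Caspase 3/7 Green; bidirectional fit versus DMSO baseline.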
# [17] = CCTE_Harrill_HTTr_Apoptosis_PRF_DMEM_24hr: (Pilot) CCTE's 24-hour Apoptosis Assessment for the High-Throughput Transcriptomics (HTTr) Platform, in MCF-7 cells cultured in phenol red-free DMEM + 10% charcoal-stripped fetal bovine serum, Harrill Lab (AID 2283986)
# In short: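 MCF-7 cells in phenol red-free DMEM with 10% charcoal-stripped FBS, exposed 24 h across an eight-point dilution series. Caspase-3/7 activation imaged with CellEvent Green by high content imaging; bidirectional fitting against DMSO.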
# [18] = CCTE_Harrill_HTTr_Viability_PRF_DMEM_24hr: (Pilot) CCTE's 24-hour Cell Viability Assessment for the High-Throughput Transcriptomics (HTTr) Platform, in MCF-7 cells cultured in phenol red-free DMEM + 10% charcoal-stripped fetal bovine serum, Harrill Lab (AID 2283980)
# In short: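 MCF-7 cells in phenol red-free DMEM with 10% charcoal-stripped FBS, eight-point dilution series, 24 h exposure. Membrane integrity by propidium iodide exclusion with high content imaging; bidirectional fit vs DMSO.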
# Chain of Ratio of Nucleoli Translocation and Cytoplasm, AR (gene 367) (P10275 whole entry, looked up): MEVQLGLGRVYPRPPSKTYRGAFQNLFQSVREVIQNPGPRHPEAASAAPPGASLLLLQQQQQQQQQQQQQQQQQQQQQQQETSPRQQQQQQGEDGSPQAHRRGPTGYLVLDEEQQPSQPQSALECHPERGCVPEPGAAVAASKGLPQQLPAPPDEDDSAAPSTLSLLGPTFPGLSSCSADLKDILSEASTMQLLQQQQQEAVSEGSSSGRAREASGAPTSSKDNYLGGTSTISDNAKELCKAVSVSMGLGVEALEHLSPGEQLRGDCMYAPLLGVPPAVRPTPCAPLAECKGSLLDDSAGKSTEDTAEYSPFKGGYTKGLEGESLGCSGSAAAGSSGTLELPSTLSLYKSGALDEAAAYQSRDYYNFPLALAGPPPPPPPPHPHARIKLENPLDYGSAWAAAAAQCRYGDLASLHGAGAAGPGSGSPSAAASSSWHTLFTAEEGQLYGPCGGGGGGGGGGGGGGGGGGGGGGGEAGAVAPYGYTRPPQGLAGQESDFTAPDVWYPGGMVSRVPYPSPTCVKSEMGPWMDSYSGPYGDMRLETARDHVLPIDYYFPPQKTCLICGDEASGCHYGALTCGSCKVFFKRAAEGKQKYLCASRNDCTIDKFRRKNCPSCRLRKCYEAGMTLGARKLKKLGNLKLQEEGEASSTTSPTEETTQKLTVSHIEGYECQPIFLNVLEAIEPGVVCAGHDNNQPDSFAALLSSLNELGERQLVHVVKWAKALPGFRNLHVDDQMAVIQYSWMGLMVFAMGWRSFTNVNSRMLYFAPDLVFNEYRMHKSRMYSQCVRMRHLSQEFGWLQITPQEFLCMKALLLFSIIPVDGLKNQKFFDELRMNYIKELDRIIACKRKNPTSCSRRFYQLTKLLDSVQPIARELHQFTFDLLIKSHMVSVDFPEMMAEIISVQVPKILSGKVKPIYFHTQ
# Chain of Nucleoli Translocation, AR (gene 367) (P10275 whole entry, looked up): as above
smiles,measurement,setting,value
Cc1ccc(-c2cc(C(F)(F)F)nn2-c2ccc(S(N)(=O)=O)cc2)cc1,AC50,DIO1 (gene 1733),170 µM (active)
same,AC50,[1],26.6 µM (active)
same,outcome,[2],inactive
same,outcome,[3],inactive
same,AC50,[4],6.27 µM (active)
same,AC50,[5],6.27 µM (active)
same,outcome,[6],inactive
CCOCCOCCO,outcome,[1],inactive
same,outcome,[2],inactive
same,outcome,[3],inactive
same,outcome,[6],inactive
Nc1nc(=S)c2[nH]cnc2[nH]1,outcome,[1],inactive
same,outcome,[2],inactive
same,outcome,[3],inactive
same,outcome,[4],inactive
same,outcome,[5],inactive
same,outcome,[6],inactive
O=C(NS(=O)(=O)/C=C/c1cccs1)c1ccc(F)cc1Br,outcome,[1],inactive
same,outcome,[3],inactive
same,outcome,[6],inactive
O=Cc1ccccc1C=O,AC50,DIO1 (gene 1733),49.3 µM (active)
same,outcome,[1],inactive
same,outcome,[2],inactive
same,outcome,[6],inactive
Cc1cc(Cc2ccc(N)c(C)c2)ccc1N,outcome,[7],inactive
same,AC50,[8],50 µM (active)
same,outcome,[9],inactive
same,AC50,[4],15.8 µM (active)
same,AC50,[5],14.9 µM (active)
same,outcome,[6],inactive
Cc1ccc(C(C)(C)C)c(O)c1,AC50,[7],44.6 µM (active)
same,outcome,[8],inactive
same,outcome,[9],inactive
same,outcome,[10],inactive
same,AC50,[4],10.3 µM (active)
same,outcome,[5],inactive
same,outcome,[6],inactive
CC(C)(O)c1ccc(CNC(=O)c2cccnc2Oc2ccc(F)cc2)cc1,outcome,[7],inactive
same,AC50,[8],18.6 µM (active)
same,outcome,[9],inactive
same,outcome,[10],inactive
same,outcome,[6],inactive
CCCCCCCCCC[N+](C)(C)[O-],outcome,[1],inactive
same,outcome,[2],inactive
same,outcome,[3],inactive
same,outcome,[6],inactive
NCCOCCOCCN,outcome,[1],inactive
same,outcome,[2],inactive
same,outcome,[3],inactive
same,outcome,[6],inactive
CCC(C)N(C)C(=O)c1cc2ccccc2c(-c2ccccc2Cl)n1 (stereo unspecified),outcome,[1],inactive
same,outcome,[2],inactive
same,outcome,[3],inactive
same,outcome,[6],inactive
COC(=O)[C@H]1[C@H]2C[C@@H]3c4[nH]c5cc(OC)ccc5c4CCN3C[C@H]2C[C@@H](OC(=O)c2cc(OC)c(OC)c(OC)c2)[C@@H]1OC,outcome,[11],inactive
same,outcome,[12],inactive
same,outcome,[13],inactive
same,outcome,[14],inactive
same,AC50,[15],46.2 µM (active)
same,outcome,[16],inactive
same,AC50,[17],58.3 µM (active)
same,AC50,[4],1.03 µM (active)
same,AC50,[5],1.04 µM (active)
same,outcome,[6],inactive
CC(C)OC(=O)C(C)(C)Oc1ccc(C(=O)c2ccc(Cl)cc2)cc1,outcome,[11],inactive
same,outcome,[12],inactive
same,outcome,[18],inactive
same,outcome,[13],inactive
same,outcome,[14],inactive
same,outcome,[15],inactive
same,outcome,[16],inactive
same,outcome,[17],inactive
same,outcome,[1],inactive
same,outcome,[2],inactive
same,AC50,[7],30.5 µM (active)
same,AC50,[8],37.2 µM (active)
same,outcome,[6],inactive
CCN(CC)CCOc1ccc(C(=C(Cl)c2ccccc2)c2ccccc2)cc1,AC50,[11],70 µM (active)
same,AC50,[12],65.8 µM (active)
same,AC50,[18],50.3 µM (active)
same,AC50,[13],81.1 µM (active)
same,AC50,[14],83.4 µM (active)
same,AC50,[15],66.2 µM (active)
same,AC50,[16],79.6 µM (active)
same,AC50,[17],68.3 µM (active)
same,AC50,DIO1 (gene 1733),70.7 µM (active)
same,outcome,[1],inactive
same,outcome,[2],inactive
same,outcome,[3],inactive
same,outcome,[7],inactive
same,AC50,[8],91 µM (active)
same,outcome,[9],inactive
same,AC50,[10],84.2 µM (active)
same,AC50,[4],2.58 µM (active)
same,AC50,[5],2.62 µM (active)
same,outcome,[6],inactive
O=C1CCCCC1,outcome,[1],inactive
same,outcome,[2],inactive
same,outcome,[3],inactive
same,outcome,[6],inactive
S=c1[nH]c2ccccc2s1,AC50,DIO1 (gene 1733),23.4 µM (active)
same,outcome,[6],inactive
CC1=C(C)S(=O)(=O)CCS1(=O)=O,outcome,[1],inactive
same,outcome,[2],inactive
same,outcome,[3],inactive
same,outcome,[4],inactive
same,outcome,[5],inactive
same,outcome,[6],inactive
C#CC(O)C(CC)CCCC (stereo unspecified),AC50,[1],22.5 µM (active)
same,outcome,[2],inactive
same,outcome,[3],inactive
same,outcome,[6],inactive
CC(=O)O[C@]1(C(C)=O)CC[C@H]2[C@@H]3C=C(Cl)C4=CC(=O)[C@@H]5C[C@@H]5[C@]4(C)[C@H]3CC[C@@]21C,outcome,[11],inactive
same,outcome,[12],inactive
same,outcome,[18],inactive
same,outcome,[13],inactive
same,outcome,[14],inactive
same,outcome,[15],inactive
same,outcome,[16],inactive
same,outcome,[17],inactive
same,AC50,[7],29 µM (active)
same,AC50,[8],28.1 µM (active)
same,outcome,[9],inactive
same,AC50,[10],23 µM (active)
same,outcome,[6],inactive
CSc1ccc(Oc2ccc(S(N)(=O)=O)cc2CN(C)C)cc1C,outcome,[1],inactive
same,AC50,[2],50 µM (active)
same,AC50,[3],74.8 µM (active)
same,outcome,[4],inactive
same,outcome,[5],inactive
same,outcome,[6],inactive
